In all, about 25,000 sequences were measured (“ln(normalized median fluorescence intensity)”: median about 6.7, highest 2% from about 10 on). The list comes from a sample in which the highest values are over-represented; it also holds similar and randomly drawn sequences.

From the supplement of paper PMC11417369 come the findings set out here.

This assay relates to PfHDP1 homeodomain (GST-tagged). The assay can be described thus: gcPBM binding intensity (ln(normalized median fluorescence intensity)); higher = stronger DNA binding. An outline of the steps:
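Plasmodium falciparum DNA-binding domains carrying a GST tag were expressed in E. coli and applied for 1 h, at about 25 μg on average, to an Agilent 4 × 180k array. The array held primer-extended double-stranded 36-bp intergenic genomic probes together with negative controls, and binding took place in 1× PBS with 1% milk, 0.2 mg/ml BSA, 0.5% salmon testes DNA and 0.03% Triton X-100. An Alexa488 anti-GST antibody detected bound protein, and the array was scanned at 488 nm. Binding intensity is taken as the highest Masliner-normalised natural-log median intensity across replicate spots of either probe orientation.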
As for “AAATATTATAATAATTGTACTATATATACAGTTATT [XGTACX_site1963]”, the “gcPBM binding intensity (ln)” value amounted to 6.39.
Turning to “AATCATAAACATTATGCACACAAAAATAAAAAAAAA [CACACA_site8289]”, the “gcPBM binding intensity (ln)” value turned out to be 8.58.
Turning to “AAAATGAAGAAGTGCACACATATATATATTTATATA [CACACA_site507]”, the “gcPBM binding intensity (ln)” value amounted to 9.11.
Consider “GCTTATAAGATATGCACACACAACACTTACAAAAAA [CACACA_site817]”, for which the “gcPBM binding intensity (ln)” value is 9.27.
The value for “GTAATTTTTTTCTATACACACATATCTATAATATAT [CACACA_site7284]” was 6.94; that for “TTTCTTCGAAATAGAACACTTGTGCAAAATAAGCAA [XGTACX_negctrl_site361]” was 11.2.
For “TATTATATGTATTGCACACCTTCAACAACTACTTCT [CACACA_site655]”, the “gcPBM binding intensity (ln)” value amounted to 10.6.
As to “GTTAACAAATAATGCACACAAATGGATAAAATTATA [CACACA_site3725]”, the “gcPBM binding intensity (ln)” value stood at 9.97.
For “AAAAAACTATTATGTGCATGCACAAGTCAGGTAAAT [TGCATGCA_site791]” the value was 11.3; for “TATTCTTACACGTTTGCACACTAAAATATATATATA [CACACA_site435]”, 9.97.
In the case of “TAAAAAATAAATATATGTACATATTTATTTTTTTTT [XGTACX_site850]”, the “gcPBM binding intensity (ln)” value is 6.19.
For “ATATTAAAGCCTTTTTGTACATATAAATAAACATAG [XGTACX_site4667]” the value was 6.66; for “ATATGTATTTATATATGTTTGATTTTTTTTTTTTTT [TGCATGCA_negctrl_site506]”, 6.23; for “GTGTTTGAAAATAAAGCATGCAAATATATTTGAAAT [TGCATGCA_site386]”, 7.23.
With “TTAAAGCTGACATATACACACATACATAAATTCATA [CACACA_site5377]”, the “gcPBM binding intensity (ln)” value was found to be 6.75.
With “ATCTGTACAGTTTTTGCACACATATAAATAAAAAAA [CACACA_site9198]”, the “gcPBM binding intensity (ln)” value stood at 10.7.
Regarding “CAAAAAAATGTGAAGGCATGCAAATATGTAAAATAA [TGCATGCA_site921]”, the “gcPBM binding intensity (ln)” value worked out at 7.26.
Regarding “CTTATATTAATTATTACACACATATTTATAAATGCA [CACACA_site6501]”, the “gcPBM binding intensity (ln)” value was found to be 6.66.
The value for “TTTTGTTATAAATAATGTACATATTTATTTAAAATT [XGTACX_site6610]” was 6.25.
With “TCTTCATAAAAATAAAGTACATTATATATATAAATA [XGTACX_site3775]”, the “gcPBM binding intensity (ln)” value came out at 6.37.
Consider “TATATATATATATGTGCACACATAATAAAAAAAAAA [CACACA_site3830]”, for which the “gcPBM binding intensity (ln)” value was determined as 10.1.
With TTTTGTTATTTTTCAGTGCAATATGATAATAATATA, the “gcPBM binding intensity (ln)” value is 9.56.
Turning to “AGAGGTAGAGAGAAAACATGCATAATGATTTTCATA [TGCATGCA_site958]”, the “gcPBM binding intensity (ln)” value was 6.1.
Consider “GTATATCACACATTTGCATGTTGTCAATAGTTTATC [TGCATGCA_site134]”, for which the “gcPBM binding intensity (ln)” value is 6.93.
For “GAAATGTGATAATATACACACACGCATATATATATA [CACACA_site4332]”, the “gcPBM binding intensity (ln)” value came out at 8.82.
Regarding “AGGAAATTTGTTATTGCACACAAATTTTTCTTTTTT [CACACA_site8732]”, the “gcPBM binding intensity (ln)” value is 9.48.
As for “TATATATATATAATTGCACACATCAAGTTTGATGTT [CACACA_site1288]”, the “gcPBM binding intensity (ln)” value stood at 9.99.
As for “TATATATATATAACAACACACACAGATCATAAAACT [CACACA_site8670]”, the “gcPBM binding intensity (ln)” value came out at 8.9.
“TCTTATTAAAATATTTATATAGGTAATCACAATATT [GTGCAC_negctrl_site568]”: the “gcPBM binding intensity (ln)” value was 6.37.
On to “ATGCATCATTTATTTGCACACCTATTATATACTTTT [CACACA_site2097]”, for which the “gcPBM binding intensity (ln)” value is 10.1.
As to “AAGAAAAATATTCGTGTGCACAGAAGTATATGTGTG [GTGCAC_site9814]”, the “gcPBM binding intensity (ln)” value turned out to be 11.
As for “TTATGTCATAAATGCACACATATATAAATACAGATA [CACACA_site4959]”, the “gcPBM binding intensity (ln)” value is 10.3.
As to “AATATTGCACCATTTTGTACATAATATATTCAAATA [XGTACX_site475]”, the “gcPBM binding intensity (ln)” value is 10.3.
On to “TATGTATATATTTGTGCACACCAAAGTTTGATTTTA [CACACA_site1861]”, for which the “gcPBM binding intensity (ln)” value came to 11.4.
On to “TTTTTTATTTTATTTTTTTCTGCTTATCCACATTAG [XGTACX_negctrl_site108]”, for which the “gcPBM binding intensity (ln)” value amounted to 6.48.
In the case of “TTTTATGTTCTTAATGCACACTTATAAGTATCTTAT [CACACA_site4895]”, the “gcPBM binding intensity (ln)” value turned out to be 10.6.
Regarding “AATCGAAATCGTGCACGGACACATGCAGTAGCCGAG [XGTACX_site6001]”, the “gcPBM binding intensity (ln)” value was determined as 10.2.
Consider “AAAAAAAAAAAAAAGAGTACACAGACGTTCAAAGGT [XGTACX_site7566]”, for which the “gcPBM binding intensity (ln)” value stood at 6.85.
With “TGTAGACTACATAGTAGTACATAATATATACATATA [XGTACX_site367]”, the “gcPBM binding intensity (ln)” value is 6.21.
Regarding “TAATAAAAAAAGTGCACACACATAATATATATATAT [CACACA_site3340]”, the “gcPBM binding intensity (ln)” value stood at 9.23.
For the sequence “AATTTAATTTTTTCGTGTACTTATATAGGAGGTTTT [XGTACX_site8310]”, the “gcPBM binding intensity (ln)” value was 6.76.
Turning to “CTCTATAAATGCTGCACACACATTTAATTATTTAAG [CACACA_site2582]”, the “gcPBM binding intensity (ln)” value came out at 8.11.
Regarding “TATATATATATATATGTGCACTGAAAGAATTATACA [GTGCAC_site9586]”, the “gcPBM binding intensity (ln)” value was determined as 9.76.
As for “AAGATAAAATGATGCACACAAAAGGGTGTAATATAT [CACACA_site1706]”, the “gcPBM binding intensity (ln)” value came to 8.59.
For “AGACCTTTAATTTGTGTGCACATAATTAGTGTACAT [GTGCAC_site9434]”, the “gcPBM binding intensity (ln)” value amounted to 10.7.
“TCTTTTCTTTTGTGTGTGCACATATAAGCATGAAAC [GTGCAC_site9910]”: the “gcPBM binding intensity (ln)” value is 10.4.
“TTTTCTATAAGATTTGCACACAACTTATTCTATTAA [CACACA_site3752]”: the “gcPBM binding intensity (ln)” value was determined as 10.6.
Regarding “TAGATCATAACAATTGCACACATTTGCATTTATATT [CACACA_site1562]”, the “gcPBM binding intensity (ln)” value is 10.1.
On to “TAAAAAAAAACATGTGCACACGTTTTATCTACATAA [CACACA_site2336]”, for which the “gcPBM binding intensity (ln)” value stood at 10.8.
